# Source: PubChem BioAssay
# Records with an inconclusive call do not appear. For part of these data: Results with a measured potency or affinity are listed apart. Active and inactive are the calls of the source. Unless noted, no rule for the calls is given here.
# How the values were obtained:
# [1] = viability loss in pontine glioma line – cell-based, SU-DIPG-XXV, MIPE5.0, CellTiter-Glo, qHTS, dose response (AID 1347065; cut-off not given, nearly all actives have AC50 up to about 26 µM;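 also: cells exposed to compound for 48 hours before ATP readout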); conditions: CellTiter-Glo ATP luminescence
# [2] = JHH-DIPG-1 glioma cell viability, MIPE5.0 library, CellTiter-Glo luminescence, qHTS (AID 1347067; cut-off not given, nearly all actives have AC50 up to about 26 µM;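 also: cells exposed to compound for 48 hours before readout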); conditions: JHH-DIPG-1 glioma viability, CellTiter-Glo ATP luminescence
# [3] = SU-DIPG-XXV glioma cell viability, MIPE5.0 library, qHTS (AID 1347068; cut-off not given, nearly all actives have IC50 up to about 30 µM;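 as to IC50: cells exposed to compound for 48 hours before viability readout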)
# [4] = SU-DIPG-VI glioma cell viability, MIPE4.0 library, CellTiter-Glo luminescence, qHTS (AID 1347066; cut-off not given, nearly all actives have AC50 up to about 30 µM;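 also: cells exposed to compound for 48 hours before readout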); conditions: CellTiter-Glo ATP luminescence
# [5] = biological target: Mitogen-activated protein kinase 7 (Homo sapiens) (UniProt Q13164); assay: ERK5 transactivation activators in reporter cells, primary screen, cell-based, HTS (AID 1508626;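 active = luciferase signal above three times the same-plate solvent-only control wells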;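 also: luciferase driven by Gal4-ERK5 fusion binding five Gal4 sites before minimal TATA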); conditions: HeLa Gal4-ERK5 transactivation, 18 h, at 5 µM, stronger effect = higher value
# [6] = growth inhibition of DIPG glioma cells, dose response, cell-based, SU-DIPG-XVII, MIPE5.0, CellTiter-Glo, qHTS (AID 1347060; cut-off not given, nearly all actives have AC50 up to about 26 µM;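 as to AC50: cells exposed to compound for 48 hours before viability readout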); conditions: SU-DIPG-XVII viability, CellTiter-Glo ATP luminescence
# [7] = inhibitors of Cryptococcus chitosan production, flow cytometry, Cibacron Brilliant Red staining (AID 1347148); conditions: Cryptococcus neoformans chitosan, stronger effect = lower value; at 10 µM unless noted;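 also: compound exposure lasted three days at 37 degrees C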
# [8] = circadian clock period modulators, cell-based, LOPAC library, luminescence reporter (AID 2774); conditions: circadian reporter cells, at 7 µM, actives lie on both sides;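 also: values are relative to mean of DMSO wells on each plate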
# [9] = rescue of polyQ-huntingtin neuronal dysfunction in worms, whole organism, C. elegans mechanosensory neurons, N-terminal huntingtin (AID 1599); conditions: touch response, stronger effect = higher value
# [10] = inhibitors of mitochondrial cytochrome c release, biochemical, purified mitochondria (AID 1603); conditions: stronger effect = lower value;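 also: mouse liver mitochondria challenged with calcium chloride; signal normalized to the plate average as 100%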
# [11] = inhibitors of polyQ protein aggregation (AID 1604); conditions: polyglutamine-induced protein aggregation inhibition assay; stronger effect = higher value; tested at 2.5 µM
# [12] = enhancers of glutamate uptake in motor neurons, MN-1 cell line (AID 1612); conditions: MN-1 motor neuron cells, stronger effect = higher value;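 also: tested at 1 µM final; 0% = mean of DMSO vehicle wells on each plate; positive means more glutamate uptake than control and negative means less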
# [13] = suppressors of polyglutamine aggregation in yeast, 75Q-TubH (AID 1616); conditions: S. cerevisiae 75Q-TubH polyglutamine aggregation suppression; stronger effect = higher value
# [14] = reducers of polyQ inclusions in PC12 cells, cell-based, NGF-treated PC12, GFPQ80 (AID 1614); conditions: PC12 NGF-treated GFP-polyQ80 inclusion reduction;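 also: lower means fewer inclusions and 0 means no inclusions at all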
# [15] = growth inhibition of DIPG glioma cells, dose response, cell-based, SU-DIPG-XIII, MIPE5.0, CellTiter-Glo, qHTS (AID 1347064; cut-off not given, nearly all actives have AC50 up to about 23 µM); conditions: SU-DIPG-XIII viability, CellTiter-Glo ATP luminescence
# [16] = system: Aerobactin synthetase IucA (Klebsiella pneumoniae, hypervirulent); assay: IucA enzyme inhibition, biochemical, LOPAC library, absorbance readout (AID 1346212); conditions: IucA enzyme assay, absorbance (OD) readout; stronger effect = lower value;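 tested at 8 µM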;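 also: 100% = no compound wells and 0% = no enzyme wells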
# [17] = biological target: ATP-dependent translocase ABCB1 (Homo sapiens) (UniProt P08183); assay: MDR1 (ABCB1) efflux transporter inhibition, cell-based (AID 377; in the data active = fluorescence slope change above about 50%); conditions: MDR1-expressing cells, fluorescent substrate accumulation slope; stronger effect = higher value; concentration not given here
# [18] = hESC survival regulators, cell-based (AID 493140); conditions: human embryonic stem cell survival screen; stronger effect = higher value;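 also: cells exposed to compounds for four days before counting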
# [19] = system: Aerobactin synthetase IucA (Klebsiella pneumoniae hvKP1); assay: Biochemical IucA enzyme inhibition primary screen of the Spectrum library (AID 1346200); conditions: malachite green pyrophosphate, A620, at 8 µM, stronger effect = lower value;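 also: 100% = wells without compound and 0% = wells lacking enzyme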
# Mitogen-activated protein kinase 7 (Homo sapiens), sequence (Q13164 whole entry, looked up, the tested form may be a part): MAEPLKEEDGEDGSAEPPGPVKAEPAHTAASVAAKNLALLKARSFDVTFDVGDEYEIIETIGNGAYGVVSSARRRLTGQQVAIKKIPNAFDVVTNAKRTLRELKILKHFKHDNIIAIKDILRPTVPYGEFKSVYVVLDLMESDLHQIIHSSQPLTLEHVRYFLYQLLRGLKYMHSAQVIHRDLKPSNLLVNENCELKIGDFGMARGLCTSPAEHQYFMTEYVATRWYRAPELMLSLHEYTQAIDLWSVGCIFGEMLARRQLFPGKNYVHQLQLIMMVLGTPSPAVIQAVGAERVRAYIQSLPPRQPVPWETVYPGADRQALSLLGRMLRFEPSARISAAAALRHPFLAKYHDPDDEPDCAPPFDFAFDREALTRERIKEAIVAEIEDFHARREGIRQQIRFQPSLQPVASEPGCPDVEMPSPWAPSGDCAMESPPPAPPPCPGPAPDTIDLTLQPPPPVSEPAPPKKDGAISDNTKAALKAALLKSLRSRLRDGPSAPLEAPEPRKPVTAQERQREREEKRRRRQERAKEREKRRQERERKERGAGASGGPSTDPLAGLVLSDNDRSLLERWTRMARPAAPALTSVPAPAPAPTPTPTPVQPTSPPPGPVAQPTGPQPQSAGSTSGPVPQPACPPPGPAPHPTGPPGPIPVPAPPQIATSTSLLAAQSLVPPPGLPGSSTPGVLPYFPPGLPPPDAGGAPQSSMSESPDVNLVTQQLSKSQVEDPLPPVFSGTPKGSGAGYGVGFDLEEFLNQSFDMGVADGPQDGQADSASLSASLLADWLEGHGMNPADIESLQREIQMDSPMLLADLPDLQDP
# ATP-dependent translocase ABCB1 (Homo sapiens), sequence (P08183 whole entry, looked up): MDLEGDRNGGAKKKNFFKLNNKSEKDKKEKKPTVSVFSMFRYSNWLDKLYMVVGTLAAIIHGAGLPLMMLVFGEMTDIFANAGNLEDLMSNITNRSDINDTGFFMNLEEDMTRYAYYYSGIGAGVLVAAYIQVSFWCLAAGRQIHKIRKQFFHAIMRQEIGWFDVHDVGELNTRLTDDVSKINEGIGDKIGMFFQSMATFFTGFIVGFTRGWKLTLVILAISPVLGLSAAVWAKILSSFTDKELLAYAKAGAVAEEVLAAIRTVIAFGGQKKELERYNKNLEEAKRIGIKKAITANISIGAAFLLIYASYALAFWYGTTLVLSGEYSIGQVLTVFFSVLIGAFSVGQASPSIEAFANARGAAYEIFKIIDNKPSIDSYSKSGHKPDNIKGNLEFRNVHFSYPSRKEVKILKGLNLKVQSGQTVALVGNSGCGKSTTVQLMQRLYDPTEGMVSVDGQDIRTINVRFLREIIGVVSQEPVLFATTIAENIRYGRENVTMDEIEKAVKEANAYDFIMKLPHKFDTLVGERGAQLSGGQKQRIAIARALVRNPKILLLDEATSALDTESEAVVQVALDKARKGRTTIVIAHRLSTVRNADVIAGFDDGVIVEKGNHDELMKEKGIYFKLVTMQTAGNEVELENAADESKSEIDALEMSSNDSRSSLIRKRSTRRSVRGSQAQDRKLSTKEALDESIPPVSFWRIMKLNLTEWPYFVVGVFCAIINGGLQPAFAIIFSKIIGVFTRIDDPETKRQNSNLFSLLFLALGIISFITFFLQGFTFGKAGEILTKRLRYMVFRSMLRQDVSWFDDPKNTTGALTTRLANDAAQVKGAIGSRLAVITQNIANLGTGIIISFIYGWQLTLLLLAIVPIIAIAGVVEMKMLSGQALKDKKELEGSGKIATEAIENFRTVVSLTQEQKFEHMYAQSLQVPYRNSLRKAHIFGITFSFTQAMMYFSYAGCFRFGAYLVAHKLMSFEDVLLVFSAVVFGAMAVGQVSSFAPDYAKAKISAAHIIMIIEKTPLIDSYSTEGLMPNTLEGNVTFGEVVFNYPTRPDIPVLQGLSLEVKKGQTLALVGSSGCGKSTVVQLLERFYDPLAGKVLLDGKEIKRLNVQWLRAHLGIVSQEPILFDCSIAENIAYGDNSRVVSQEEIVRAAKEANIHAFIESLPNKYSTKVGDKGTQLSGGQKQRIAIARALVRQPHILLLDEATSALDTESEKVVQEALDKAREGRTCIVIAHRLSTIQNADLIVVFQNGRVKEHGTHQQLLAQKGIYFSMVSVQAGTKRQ
structure (smiles),measurement,setting,value
CC(O)(CS(=O)(=O)c1ccc(F)cc1)C(=O)Nc1ccc(C#N)c(C(F)(F)F)c1 (stereo not drawn),outcome,[1],inactive
same,outcome,[2],inactive
same,outcome,[3],inactive
CCOC(=O)c1cncn1[C@H](C)c1ccccc1,outcome,[4],inactive
same,luciferase signal,[5],52 AU (inactive)
CC(C)[C@]12O[C@H]1[C@@H]1O[C@]13[C@]1(O[C@H]1C[C@H]1C4=C(CC[C@@]13C)C(=O)OC4)[C@@H]2O,AC50,[6],186 nM (active)
same,AC50,[1],209 nM (active)
same,AC50,[2],83.3 nM (active)
same,IC50,[3],186 nM (active)
same,fold fluorescence,[7],4.23 [at 138.7 µM] (inactive)
Oc1cc2c(cc1O)[C@H]1c3ccccc3CN[C@@H]1CC2,period change,[8],-0.1 h (inactive)
O=C1Nc2ccc(Cl)cc2C(c2ccccc2Cl)=NC1O (stereo not drawn),rescue above control,[9],-10.3
same,cytochrome c release ratio,[10],1.2
same,inhibition of aggregation,[11],21.1%
same,glutamate uptake change,[12],-7.53%
same,aggregation suppression score,[13],0.626
CN=C1CN(O)C(c2ccccc2)=c2cc(Cl)ccc2=N1,rescue above control,[9],-9.17
same,cytochrome c release ratio,[10],1.33
same,inhibition of aggregation,[11],32%
same,glutamate uptake change,[12],-4.65%
same,inclusion score,[14],2
same,aggregation suppression score,[13],1.55
CC[C@@H](C(N)=O)N1CCCC1=O,outcome,[6],inactive
same,outcome,[15],inactive
same,outcome,[4],inactive
same,outcome,[3],inactive
COC(=O)N1CCN(C(=O)Cc2ccc(Cl)c(Cl)c2)C(CN2CCCC2)C1 (stereo not drawn),period change,[8],-0.045 h (inactive)
same,remaining activity,[16],101% (inactive)
COc1ccc2c(c1)C13CCCC[C@@H]1C(C2)N(C)CC3 (stereo partly drawn),fluorescence slope change,[17],14.1% (inactive)
same,survival,[18],5.75 (inactive)
same,remaining activity,[16],108% (inactive)
CN1C(=O)CN=C(c2ccccc2)c2cc(Cl)ccc21,rescue above control,[9],0.67
same,cytochrome c release ratio,[10],0.88
same,inhibition of aggregation,[11],26.5%
same,glutamate uptake change,[12],-26.8%
same,inclusion score,[14],2
same,aggregation suppression score,[13],0.718
C[N+]1(C)CCN(c2ccccc2)CC1,period change,[8],-0.125 h (inactive)
same,remaining activity,[16],113% (inactive)
C[C@]12CCC(=O)C=C1CC[C@@H]1[C@@H]2CC[C@@]2(C)[C@H]1CC[C@]2(C)O,outcome,[4],inactive
CC[C@@H]1/C=C/C=C/C[C@H](C)[C@@H](O)[C@](C)(O)C(=O)[C@H](C)[C@@H](O)[C@H](C)C(=O)[C@H](C)[C@@H](O)[C@H](C)/C=C/C(=O)O[C@H]2[C@@H](C)[C@@H](CC1)O[C@@]1(CC[C@@H](C)[C@@H](C[C@H](C)O)O1)[C@@H]2C,rescue above control,[9],-7.82
same,cytochrome c release ratio,[10],1.21
same,inhibition of aggregation,[11],-10.6%
same,glutamate uptake change,[12],5.74%
same,aggregation suppression score,[13],0.0317
same,fold fluorescence,[7],5.62 [at 63.2 µM] (inactive)
Cc1ccc(-c2nc3ccc(C)cn3c2CC(=O)N(C)C)cc1,activity remaining,[19],101% (inactive)
same,luciferase signal,[5],44 AU (inactive)
